# Compound activity: PubChem, National Center for Advancing Translational Sciences (NCATS)
# Nrf2 inh = inhibitors of Nrf2 signaling. A549 ARE-Fluc reporter, luciferase luminescence, 18-24 h. Potency, µM (titrated, usually from 46 µM), inactives show at the highest dose activity change, negative = inhibition, hits mostly inhibitors. hit rate 2.1% among 360,000; also: % is scaled to controls: 0 for no effect and ±100 for the full control effect; nearly all actives have a fitted effect of over 60% in size
#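 A549 ARE_Fluc cells (5000/well, 5% FBS OPTI-MEM) pre-incubated 2 h, then treated with compounds 18-24 h at 37C/5% CO2 in concentration-response. CellTiter-Fluor viability read first; BugLite luciferase luminescence after 15 min at room temperature gives Nrf2 activity.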
# TGFb SMAD3 inh = inhibitors of TGF-b signaling. HepG2 CAGA-GFP TGF-b/SMAD3 reporter, GFP fluorescence, 18 h; TGF-beta stimulated, 500 pg/mL final. hit rate 1.2% among 410,000. Potency, µM (titrated, usually from 46.1 µM), inactives show at the top dose activity, negative = inhibition, hits mostly inhibitors. AID 588855; also: % is scaled to controls: 0 for no effect and ±100 for the full control effect; nearly all actives have a fitted effect of over 65% in size
#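 Cell-based qHTS in HEPG2 carrying a CAGA-GFP Smad reporter; compounds added before 500 pg/mL final TGF-beta, 18 h incubation at 37 degrees C, GFP fluorescence quantified per cell by imaging cytometry.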
# A549 tox = kills or reduces viability of A549 cells in Nrf2 counter-screen; hit rate 0.16% among 390,000; Potency, µM (titrated, usually from 46 µM), for inactives: at the top dose activity change, negative = cytotoxicity, actives largely listed as inhibitors; A549 ARE-Fluc cells, CellTiter-Fluor viability, 18-24 h; also: % is scaled to controls: 0 for no effect and ±100 for the full control effect
#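 Cytotoxicity counterscreen: CellTiter-Fluor fluorescence was measured in A549 ARE_Fluc cells after 18-24 h of compound exposure in a concentration series. The subsequent BugLite luminescent read reports ARE-luciferase activity.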
# S2 tox = reduces viability in counter-screen for ATXN expression inhibitors; S2 cells (HEK-293 line with an ATXN2-luciferase reporter) viability, CellTiter-Fluor protease fluorescence, 24 h; Potency, µM (highest dose often 56.7 µM), actives largely listed as cytotoxic; hit rate 0.49% among 400,000; also: nearly all actives have a fitted effect of over 40% in size
# HepG2 tox = HepG2 cytotoxicity, counter-screen for TGF-b inhibitors. HepG2 CAGA-GFP viability, ATP luminescence, 18 h. Potency, µM (highest dose often 46.1 µM), inactives show at the highest dose activity change, negative = cytotoxicity, most hits filed as cytotoxic. AID 588856. hit rate 0.76% among 410,000
#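 CellTiter-Glo luminescence gave cytotoxicity after 18 hours at 37 degrees C. The cells were HepG2 CAGA-GFP in 1% FBS DMEM, stimulated with 500 pg/mL TGF-beta after compound addition. %Activity was normalised to no-cell wells (complete cell-killing) and DMSO (no toxicity), and curves were fitted and classified.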
# ATXN2 expr inh = reduces ATXN2 reporter expression in HEK-293 cells; Potency, µM (titrated, usually from 57 µM), for inactives: top-dose activity change, negative = inhibition, most hits filed as inhibitors; HEK-293 ATXN2-luciferase reporter, luminescence, 24 h; hit rate 0.72% among 360,000; AID 1745845; also: % is scaled to controls: 0 for no effect and ±100 for the full control effect; nearly all actives have a fitted effect of over 55% in size
#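 qHTS (up to 57 uM final) was run with 24 h compound exposure of reporter cells at 37 °C. Each well was multiplexed: SteadyGlo luminescence measured ATXN2-luciferase expression after a fluorogenic Gly-Phe-AFC viability readout (25 uM final).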
# The depositor's hits bear a star; i = inactive; ? = inconclusive; . = not tested or not shown. Sampled rows, rich in hits. Any-hit rate of the full collection: about 3.8%. Calls follow the shape of the dose curve; as a rule, active = well fitted curve in the direction sought with a large enough effect; inconclusive = small, poorly fitted or top-dose-only effect, or another doubt; inactive = no such curve, though single readings can be large; an effect the other way counts as inactive or inconclusive. Potency is read from the fitted curve at half-maximal effect.
SMILES,Nrf2 inh,TGFb SMAD3 inh,A549 tox,S2 tox,HepG2 tox,ATXN2 expr inh
CC1(C)C[C@H](O)[C@]2(CO)CC[C@]3(C)C(=CCC4[C@@]5(C)CC[C@H](O)C(C)(C)C5CC[C@]43C)[C@@H]2C1 (stereo partly specified),1%,-3%,3%,i,-20%,-1%
Cc1ccccc1OCC(=O)N/N=C/c1cn(C)c2ccccc12,-6%,-7%,-9%,?,-17%,-10%
O=C(NNc1nc2ccccc2o1)c1ccccc1,29%,18%,1%,i,-25%,1.6µM*
O=C(Nc1ccccc1Cl)c1cc(C2CCCN(C(=O)c3cccs3)C2)on1 (stereo unspecified),.,-1%,.,i,-30%,-10%
CCN1/C(=C/c2ccc3cc(C)ccc3[n+]2C)Sc2ccc3sccc3c21,18µM*,-21%,-25%,.,-29%,.
Cc1ccnc(NC(c2cc(C)ccc2O)c2ccc3cccnc3c2O)c1 (stereo unspecified),?,.,-2%,.,-48%,.
O=C(Cc1cccc2ccccc12)Nc1ccc(-c2cc3ccccc3oc2=O)cc1,5.8µM*,0%,-6%,i,11%,?
Cc1ccc(N=Cc2c(C)[nH]n(-c3ccccc3)c2=O)nc1,14%,-14%,-2%,i,-20%,7%
CN(C)S(=O)(=O)c1cccc(NC(=O)c2ccc(COc3ccccc3)cc2)c1,?,-21%,-14%,13µM*,-33%,?
Cc1c(C)c2c(C)nn(-c3ccccc3)c2[nH]c1=O,6%,-8%,-1%,i,-2%,10%
Cc1c(C(=O)Nc2ccc(OC(F)(F)F)cc2)sc2nc3n(c(=O)c12)CCC3,10µM*,-11%,-17%,i,6%,-17%
CCOC(=O)C1=C(CN2CCC(C)CC2)NC(=O)NC1c1ccc(OC(C)C)cc1 (stereo unspecified),?,?,-11%,?,-31%,-34%
O=[N+]([O-])c1cnc(Sc2ccncn2)c([N+](=O)[O-])c1,.,?,.,?,-99%,.
COc1cccc(CNC(=O)CCCn2ccc3cc(S(=O)(=O)N4CCCC4)ccc32)c1,-4%,-26%,-2%,i,-74%,-24%
COc1ccc(Cn2c(C(=O)O)c(CNCc3ccco3)c3ccc(C)cc32)cc1,?,42%,?,7.9µM*,-24%,-13%
Cc1ccc(CNC(=O)Cn2ccc3cc(S(=O)(=O)N4CCCCCC4)ccc32)cc1,15µM*,-7%,?,i,1%,-20%
CCc1cc2c(=O)n(Cc3ccco3)c(SCC(=O)N3CCCc4ccccc43)nc2s1,26µM*,-7%,-28%,?,-16%,-12%
C=CC[n+]1c(-c2ccc(OC)cc2)csc1NNC(=O)Nc1ccccc1,15µM*,?,-7%,i,-4%,-6%
COc1ccc(OC)c(NC(=O)CSc2nnc(NC(=O)c3ccco3)s2)c1,11%,?,6%,i,-5%,-10%
COc1cccc(NC(=O)COC(=O)c2c3c(nc4ccccc24)CCC(C)C3)c1 (stereo unspecified),16µM*,?,?,?,-55%,?
CCOC(=O)c1c(C)nc2c(c1-c1cc(OC)ccc1OC)C(=O)c1ccccc1-2,1%,-28%,-6%,.,1%,.
Cn1c(SCc2ccc(F)cc2)nc2ccc(C(=O)NCc3cccc(Cl)c3)cc21,21µM*,-20%,-6%,i,-29%,-2%
COc1ccc(OC)c(-c2csc(NC(=O)c3ccc(F)cc3)n2)c1,18µM*,?,-5%,i,-18%,.
COc1ccccc1NC(=O)c1cc2cc3ccc(OC)c(Cl)c3nc2s1,.,-5%,-26%,.,-4%,.
Cc1ccc(-c2nc(=Nc3c(C)cc(C)cc3C)sn2-c2ccccc2)cc1,23µM*,5.6µM*,-30%,.,-29%,.
Cc1c(Cl)cccc1NC(=O)CC(c1ccc(F)cc1)N1Cc2ccccc2C1=O (stereo unspecified),-24%,18µM*,?,.,-28%,.
CCOc1cc(CNC(=O)C(NS(=O)(=O)c2cccs2)C(C)C)cc(OCC)c1OCC (stereo unspecified),.,-1%,-3%,?,-15%,1%
